Screening results: PubChem, Johns Hopkins Ion Channel Center
KCNQ2 enhance – KCNQ2 (rat) channel potentiation; O88943; CHO-K1 KCNQ2, FluxOR thallium flux fluorescence; hits give high values; B-score at 10 µM; 310,000 tested, 0.54% active; AID 2239;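 active = fluorescence ratio B-score at least 3 SD of library B-scores, with initial fluorescence B-score within 3 of them, cut at about 5.3 in these data; same plate scores as AID 2156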;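 note: B-score of peak minus minimum over baseline fluorescence ratio after K+ and Tl+ stimulus; positive B-score means potentiation of KCNQ2 with more thallium influx and brighter signal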
KCNQ2 block – inhibitors of rat KCNQ2 potassium channel; O88943; CHO-K1 KCNQ2, FluxOR thallium flux, 20 min; hits give low values; B-score at 10 µM; 310,000 tested, 1.1% active; AID 2156;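 active = fluorescence ratio B-score at most minus 3 library SDs, with starting brightness B-score within 2 library SDs, cut at about -5.5 in these data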
KCNQ2 block conf – rat KCNQ2 channel inhibition, confirmatory screen; shares compounds with KCNQ2 block; KCNQ2-expressing cells, thallium flux; hits give low values; activity change, negative = inhibition, % at 10 µM; 1,000 tested, 57% active; AID 493025;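 note: 0% = vehicle wells and values are ratio percent relative to vehicle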
KCNQ1 spec – KCNQ2 inhibitor that also affects human KCNQ1 channel | 1,000 tested, 15% active | shares compounds with KCNQ2 block | KCNQ1-expressing cells, FluxOR thallium flux fluorescence; hits give low values | activity change, negative = inhibition, % at 10 µM | AID 493026;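 active = activity change at least 3 SD of negative controls below their mean in both duplicate wells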;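 note: CHO cells stably transfected with KCNQ1 and depolarized by potassium stimulus; peak minus minimum fluorescence over baseline after thallium addition; 0% = vehicle negative control and -100% = blank without thallium stimulus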
Target sequence (P51787 whole entry, looked up): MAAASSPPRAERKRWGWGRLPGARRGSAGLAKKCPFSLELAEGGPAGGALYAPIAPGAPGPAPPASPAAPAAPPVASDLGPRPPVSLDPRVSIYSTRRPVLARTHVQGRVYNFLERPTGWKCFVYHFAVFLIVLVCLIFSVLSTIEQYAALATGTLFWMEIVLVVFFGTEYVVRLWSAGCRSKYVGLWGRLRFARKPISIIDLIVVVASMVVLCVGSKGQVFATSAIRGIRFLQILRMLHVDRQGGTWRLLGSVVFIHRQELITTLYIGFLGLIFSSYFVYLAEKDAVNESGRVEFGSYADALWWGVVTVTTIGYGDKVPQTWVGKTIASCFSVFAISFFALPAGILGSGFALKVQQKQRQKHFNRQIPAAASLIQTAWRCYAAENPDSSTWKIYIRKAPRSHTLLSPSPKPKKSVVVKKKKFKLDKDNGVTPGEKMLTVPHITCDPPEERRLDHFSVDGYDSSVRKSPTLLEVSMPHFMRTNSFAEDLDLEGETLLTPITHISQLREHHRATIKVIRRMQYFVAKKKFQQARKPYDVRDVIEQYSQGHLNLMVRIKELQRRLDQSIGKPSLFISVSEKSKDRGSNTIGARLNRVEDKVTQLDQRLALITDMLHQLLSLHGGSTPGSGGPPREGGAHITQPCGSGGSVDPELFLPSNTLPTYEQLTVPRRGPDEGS
CHO Tl ctr – counter-screen for KCNQ2 inhibitors: effect in parental CHO cells; shares compounds with KCNQ2 block; thallium flux counter-screen; hits give low values; activity change, % at 10 µM; 1,000 tested, 14% active;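 note: 0% = vehicle negative controls with stimulus buffer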
KCNQ2 patch conf – rat KCNQ2 inhibition confirmed by electrophysiology. shares compounds with KCNQ2 block. KCNQ2-expressing cells, automated patch clamp current. calls only at 10 µM. 550 tested, 49% active. AID 588531
An asterisk follows results filed as active; i = inactive; . = not tested or not shown; + = active, no number. Shown are actives, neighbours in structure and some others; about 1.6% of the full set was active somewhere. Unless noted, the rule behind the calls is not given here.

SMILES	KCNQ2 enhance	KCNQ2 block	KCNQ2 block conf	KCNQ1 spec	CHO Tl ctr	KCNQ2 patch conf
O=C(COc1ccc(Cl)cc1Cl)N(c1ccccn1)C1CCCCC1	-6.9	-6.9*	-35%*	i	i	+
Cc1cc(C(=O)NCc2ccccc2Cl)c2ccccc2n1	-7.2	-7.2*	-22%*	i	i	i
Cc1ccc(F)cc1NC(=O)c1c(-c2ccccc2)noc1C	-8.1	-8.1*	i	i	i	.
c1ccc2c(OCCCN3CCCCCC3)cccc2c1	0.29	i	.	.	.	.
NS(=O)(=O)c1ccc(CNC(=O)CNC(=O)c2ccc(Br)o2)cc1	0.3	i	.	.	.	.
CC(C)CCNC(=O)c1onc(CSc2ccccc2)c1C(=O)NCCC(C)C	.	i	.	.	.	.
CCn1c(SCC(=O)Nc2ccccc2OC)nc(O)cc1=O	0.01	i	.	.	.	.
O=[N+]([O-])c1ccc(C2CCCC/C2=N\OCc2cccc(F)c2)c([N+](=O)[O-])c1 (stereo unspecified)	-8.3	-8.3*	i	i	i	.
C/C(=C\C(=O)c1ccc(Br)cc1)NCc1ccc2c(c1)OCO2	-6.9	-6.9*	-17%*	i	i	i
O=C(Nc1cccc(-c2cn3c(n2)SCC3)c1)c1ccc(Br)o1	.	i	.	.	.	.
O=C(N=C1N=C2C=CC=CN2Cc2ccccc21)c1ccc(S(=O)(=O)N2CCOCC2)cc1	0.09	i	.	.	.	.
CC1(NC(=S)N(CCO)CCO)CCS(=O)(=O)C1 (stereo unspecified)	0.54	i	.	.	.	.
Cc1cc(C)nc(SC2CCCCC2NS(=O)(=O)c2ccccc2)n1 (stereo unspecified)	0.33	i	.	.	.	.
COc1cc(C)nc(OCCNC(=O)COc2ccc(Cl)cc2C)n1	-7.5	-7.5*	i	i	i	.
COC(=O)c1cn(C(=O)c2ccc(F)cc2)c2ccccc12	.	i	.	.	.	.
CC(C)NC(=O)CSc1nc2ccccc2n1CC(=O)N(C(C)C)C(C)C	0.34	i	.	.	.	.
COc1cccc(NC(=O)CN2CCN(C(=O)c3ccco3)CC2)c1	0.15	i	.	.	.	.
Cc1ccccc1CN(C)CC(=O)Nc1ccccc1Oc1ccccc1	-7.5	-7.5*	-32%*	-32%*	-26%*	i
CCCCCCCNC(=O)C1(CC2CC(c3cccc(Br)c3)=NO2)CCN(C(=O)c2ccccc2)CC1 (stereo unspecified)	.	i	.	.	.	.
Oc1c(CN2CCN(c3ccccc3)CC2)cc(Br)c2cccnc12	0.22	i	.	.	.	.
COc1ccc(-c2nc(CSCC(=O)NC3CCCc4ccccc43)c(C)o2)cc1 (stereo unspecified)	-7.3	-7.3*	-29%*	i	i	+
Cc1cs/c(=N\N=C2CCCCC2)n1Cc1ccco1	.	i	.	.	.	.
CC(C)NC(=S)n1cc(C(=O)c2cc(Cl)cc(Cl)c2O)cn1	1.5	i	.	.	.	.
Cc1ccc(C(O)(c2ccccc2)c2ccccc2C(C)N(C)C)c(C)c1 (stereo unspecified)	-8.9	-8.9*	-31%*	i	i	+
CCn1c(-c2cc(-c3cc(OC)ccc3OC)nc3ccccc23)n[nH]c1=S	.	i	.	.	.	.
SMILES	KCNQ2 enhance	KCNQ2 block	KCNQ2 block conf	KCNQ1 spec	CHO Tl ctr	KCNQ2 patch conf
CCCn1c(=O)c(C(=O)NCCc2ccc(OC)cc2)c(O)c2ccccc21	-8.2	-8.2*	i	i	i	.
Cc1cc(-c2nnc(CCC(=O)N(C)Cc3cccc4ccccc34)o2)no1	0.54	i	.	.	.	.
O=C(Nc1ncc2c(n1)-c1ccccc1CC2)c1ccc(F)cc1	4.5	i	.	.	.	.
CCOC(=O)Cn1nnc2c(sc3nc4c(c(-c5ccccc5)c32)CCC4)c1=O	.	i	.	.	.	.
Cc1ccc(NC(=O)c2cc(C)nc3ccccc23)c(Br)c1	-6.7	-6.7*	i	i	i	.
COc1cc(C2NC(=O)CCC2[N+](=O)[O-])c(OC)cc1Br (stereo unspecified)	1.7	i	.	.	.	.
CCOC(=O)Cc1csc(/N=C/c2c(O)n(-c3ccccc3C(F)(F)F)c(=O)c3ccccc23)n1	1.2	i	.	.	.	.
CC(OC(=O)c1ccc(-c2ccc([N+](=O)[O-])cc2)o1)C(=O)NC(N)=O (stereo unspecified)	1.3	i	.	.	.	.
Cc1cccc(-c2nc(CN3CCCC(C(=O)NC4CCC(C)CC4)C3)c(C)o2)c1 (stereo unspecified)	-9.6	-9.6*	-26%*	i	i	+
CC12CCC(c3c(C(=O)O)nn(-c4ccccc4)c31)C2(C)C (stereo unspecified)	0.88	i	.	.	.	.
COc1ccc(C2CC(c3ccccc3)Nc3nc(NC(=O)c4ccco4)nn32)cc1 (stereo unspecified)	0.64	i	.	.	.	.
CC1CN(CCc2ccccc2)c2nc3c(c(=O)n(C)c(=O)n3C)n2C1 (stereo unspecified)	2	i	.	.	.	.
CC(C)Cc1csc(NC(=O)c2ccccc2Cl)c1C(=O)O	.	i	.	.	.	.
C=CCNC(=O)/C(C#N)=C/c1ccccc1Cl	-6.7	-6.7*	i	i	i	.
Cn1c(C(O)C(O)c2ccccc2)nc2ccccc21 (stereo unspecified)	0.77	i	.	.	.	.
CC(C)=CCc1cc([C@@H]2CC(=O)c3ccc(O)c(CC=C(C)C)c3O2)ccc1O	-9	-9*	i	i	i	.
Clc1ccc(/C(Cc2nc3ccccc3[nH]2)=N\Nc2ccccc2)cc1	-6.6	-6.6*	-38%*	i	i	i
O=C(NCCS(=O)(=O)N1CCN(c2ccccc2F)CC1)c1cccs1	.	i	.	.	.	.
Cc1ccc(NC2=C(C(=O)c3ccccc3)N(C)S(=O)(=O)c3ccccc32)cc1	-12	-12*	-28%*	i	i	i
CC1CCN(c2ccccc2NC(=O)c2ccc(F)cc2)CC1	-9.3	-9.3*	-17%*	i	i	i
CC(C)C(CO)NC(=O)CC(=O)NC(CO)C(C)C (stereo unspecified)	.	i	.	.	.	.
CCOc1cc(N2CCOCC2)c(OCC)cc1NC(=O)COC(=O)c1ccccc1C	0.04	i	.	.	.	.
Cc1ccc(N(C)S(=O)(=O)c2cc(-c3cnc(C4CC4)o3)ccc2C)cc1	-7.2	-7.2*	-15%*	i	i	i
COc1cccc(NC(=O)COC(=O)Cc2ccc(Cl)cc2)c1	0.88	i	.	.	.	.
CCCCN1C(=O)/C(=C2\SC(N3CCCCC3)=NC2=O)c2ccccc21	0.48	i	.	.	.	.
SMILES	KCNQ2 enhance	KCNQ2 block	KCNQ2 block conf	KCNQ1 spec	CHO Tl ctr	KCNQ2 patch conf
CCn1cc(/C=N/NS(=O)(=O)c2ccc(OC)cc2)c(C)n1	.	i	.	.	.	.
O=C(c1cc(-c2cccnc2)nc2ccccc12)N1CCCc2ccccc21	.	i	.	.	.	.
Cc1noc(C)c1CSc1nc2ccccc2c(=O)n1-c1ccc(F)cc1F	-7.3	-7.3*	-20%*	i	i	+
COc1ccccc1Nc1nc(-c2cccc([N+](=O)[O-])c2)cs1	1.6	i	.	.	.	.
CCc1nc(SCC(=O)Nc2cc(C)ccc2OC)c2c(C)c(C)sc2n1	-6.8	-6.8*	i	i	i	.
CCCn1c(=O)c(C(=O)NC(C)c2ccccc2)c(O)c2ccccc21 (stereo unspecified)	-11	-11*	i	i	i	.
COc1ccc(S(=O)(=O)N2CCCCC2)cc1NC(=O)CSc1ncnc2ccccc12	0.65	i	.	.	.	.
CCC(C)c1ccc(C(C)NC(=S)NCc2ccc(F)cc2)cc1 (stereo unspecified)	5.2	i	.	.	.	.
CCN(CC)C(=O)C1CCCN(C(=O)c2oc3ccc(C)cc3c2C)C1 (stereo unspecified)	-7	-7*	i	i	i	.
